Test results as given in PubChem BioAssay (EPA / NIEHS).
Some compounds were tested as several samples or in several runs, with calls that do not always agree. The source made the active and inactive calls. The calls were made as follows: active = hit-call score of the fitted dose curve at least 0.9, where 1 is the maximum; inactive = score below 0.9.

molecular target: Bile acid receptor (Homo sapiens) (UniProt Q96RI1); assay: ATG_IR1_CIS: Attagene CIS-FACTORIAL HepG2 Assay for human Nuclear Receptor Subfamily 1 Group H Member 4 (NR1H4), IR1 submotif (AID 2282946); conditions: IR1 reporter transcription, actives raise or lower the signal
Description: ATG_CIS is a cell-based, multiplexed-readout assay that uses HepG2, a human liver cell line, with measurements taken at 24 hours after chemical dosing in a 24-well plate.ATG_IR1_CIS is one of 52 assay component(s) measured or calculated from the ATG_CIS assay. It is designed to make measurements of mRNA induction, a form of inducible reporter, as detected with fluorescence intensity signals by Reverse transcription polymerase chain reaction (RT-PCR) and Capillary electrophoresis technology.Data from the assay component ATG_IR1_CIS was analyzed into 1 assay endpoint. This assay endpoint, ATG_IR1_CIS, was analyzed with bidirectional fitting relative to DMSO as the negative control and baseline of activity. Using a type of inducible reporter, measures of mRNA for gain or loss-of-signal activity can be used to understand the reporter gene at the transcription factor-level as they relate to the gene NR1H4. Furthermore, this assay endpoint can be referred to as a primary readout, because this assay has produced multiple assay endpoints where this one serves a reporter gene function. To generalize the intended target to other relatable targets, this assay endpoint is annotated to the nuclear receptor intended target family, where the subfamily is non-steroidal.
Human liver HepG2 cells are transiently transfected with multiple reporter transcription units (MRTUs) in 6-well plates using FuGene 6 reagent (Roche; 3 ml FuGene/1 mg DNA). The MRTU constructs are regulated by a cis-regulating element (promoter). […] A major difference between the CIS and TRANS system is that in CIS activities of endogenous TFs are measured, whereas the TRANS assay evaluates changes in activities of exogenous, chimeric NR-Gal4 proteins. […] At the end of 24 hour incubation, total RNA was isolated using TriZol reagent (Invitrogen). The isolated RNA is then reverse-transcribed using oligo(dT) primer and Mo-MLV reverse transcriptase (Invitrogen) with DNAse I (Ambion) treatment for 30 min. The one-tenth of the produced cDNA was amplified by PCR using Taq DNA polymerase (Invitrogen) and two reporter sequence-specific primers. The PCR products were fluorescently labeled by primer extension with 6-arboxyfluorescein (6-FAM) 5'-labeled reporter sequence-specific primer (2 min at 95 C, 20 s at 68 C and 10 min at 72 C) and these products were digested with 5U of HpaI (New England Biolabs) for 2h at 37 C. The fragments were purified using Qiaquick PCR columns (Qiagen), analyzed on an ABI 3130xL genetic analyzer (Applied Biosystems) with peak positions identified by using a set of X-rhodamine (ROX)-labeled MapMarker1000 molecular weight standards (BioVentures). The raw capillary electrophoresis data was processed using Attagraph software (Attagene).

Chain of Bile acid receptor (Homo sapiens) (Q96RI1 whole entry, looked up): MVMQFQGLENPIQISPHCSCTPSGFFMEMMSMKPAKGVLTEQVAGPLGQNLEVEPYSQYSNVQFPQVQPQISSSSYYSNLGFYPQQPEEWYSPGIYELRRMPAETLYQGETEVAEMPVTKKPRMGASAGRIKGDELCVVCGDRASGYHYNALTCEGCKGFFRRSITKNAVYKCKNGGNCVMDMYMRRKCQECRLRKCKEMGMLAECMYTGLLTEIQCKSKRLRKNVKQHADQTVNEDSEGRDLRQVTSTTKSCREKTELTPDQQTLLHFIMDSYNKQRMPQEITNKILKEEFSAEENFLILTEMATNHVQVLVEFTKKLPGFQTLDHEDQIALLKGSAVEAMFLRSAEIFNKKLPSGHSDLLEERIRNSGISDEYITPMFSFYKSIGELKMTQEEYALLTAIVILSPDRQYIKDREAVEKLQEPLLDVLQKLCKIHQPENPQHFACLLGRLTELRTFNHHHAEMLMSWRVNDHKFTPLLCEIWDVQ

Row | SMILES | outcome | AC50
1 | CCc1ccc(C(c2ccc(CC)cc2)C(Cl)Cl)cc1 | inactive | 
2 | N=C(N)C(F)(F)C(F)(F)C(F)(F)C(F)(F)C(F)(F)C(F)(F)C(F)(F)F | inactive | 
3 | OCCCC(F)(F)C(F)(F)C(F)(F)C(F)(F)C(F)(F)C(F)(F)C(F)(F)F | inactive | 
4 | FC(F)(I)C(F)(F)C(F)(F)C(F)(F)I | inactive | 
5 | O=C(O)C(F)(OC(F)(F)C(F)(OC(F)(F)C(F)(F)C(F)(F)F)C(F)(F)F)C(F)(F)F (stereo not given) | inactive | 
6 | NC(=O)C(F)(F)C(F)(F)C(F)(F)C(F)(F)F | inactive | 
7 | O=S(=O)(OCC(F)F)C(F)(F)F | inactive | 
8 | O=C(O)C(F)(F)C(F)(F)C(F)F | inactive | 
9 | CCO[Si](CCC(F)(F)C(F)(F)C(F)(F)C(F)(F)C(F)(F)C(F)(F)F)(OCC)OCC | inactive | 
10 | OCCCC(F)(F)C(F)(F)C(F)(F)F | inactive | 
11 | FC(F)(F)C(F)(F)C(F)(F)C(F)(F)C(F)(F)C(F)(F)C(F)(F)Br | inactive | 
12 | CCC(=O)OCCc1ccccc1 | inactive | 
13 | CC(=O)Nc1ccc(N=Nc2cc(C)ccc2O)cc1 | inactive | 
14 | O=S(=O)(O)C(F)(F)C(F)(F)C(F)(F)C(F)(F)C(F)(F)C(F)(F)C(F)(F)F | inactive | 
15 | C=CC/C=C/C/C=C/C/C=C/C | inactive | 
16 | CC(C)c1ccccc1N | inactive | 
17 | CO[Si](OC)(c1ccccc1)c1ccccc1 | inactive | 
18 | O=C(O)C(F)(F)C(F)(F)C(F)(F)C(F)(F)C(F)(F)C(F)(F)C(F)(F)C(F)(F)C(F)(F)C(F)(F)C(F)(F)C(F)(F)C(F)(F)F | inactive | 
19 | O=C(O)C=C(C(F)(F)F)C(F)(F)F | inactive | 
20 | FC(F)(Br)C(F)(F)C(F)(F)C(F)(F)C(F)(F)C(F)(F)Br | inactive | 

Row | SMILES | outcome | AC50
21 | CCCCC(CC)COP(=O)(O)OCC(CC)CCCC (stereo not given) | inactive | 
22 | CC(C)(C)C(=O)CC(=O)C(F)(F)C(F)(F)C(F)(F)F | inactive | 
23 | OCC(F)(F)C(F)(F)C(F)(F)F | inactive | 
24 | CC/C=C\CCOC(C)=O | inactive | 
25 | OCC(F)(F)C(F)(F)C(F)(F)C(F)(F)C(F)(F)C(F)F | inactive | 
26 | FC(F)(F)C(F)(F)C(F)(F)C(F)(F)C(F)(F)C(F)(F)C(F)(F)C(F)(F)CCS | inactive | 
27 | CCCCCCCCC(F)(F)C(F)(F)C(F)(F)C(F)(F)C(F)(F)C(F)(F)F | inactive | 
28 | CCCCCC=O | inactive | 
29 | CCCCCCOC(=O)c1ccccc1O | inactive | 
30 | O=C(O)C(F)(F)C(F)(F)C(F)(F)F | inactive | 
31 | CS(C)(=O)=O | inactive | 
32 | O=C(CC(=O)C(F)(F)C(F)(F)F)C(F)(F)F | inactive | 106 µM (active)
33 | FC(F)(F)C(F)(F)C(F)(F)C(F)(F)C(F)(F)CCI | inactive | 
34 | O=S(=O)(OCCOC(F)(F)F)C(F)(F)F | inactive | 
35 | C=CC(=O)OCC(F)(F)C(F)(F)C(F)(F)C(F)(F)COC(=O)C=C | inactive | 
36 | Cc1cccc(N(C)C)c1 | inactive | 
37 | CNC(=S)NC | inactive | 
38 | C=CC(F)(F)C(F)(F)C(F)(F)C(F)(F)C(F)(F)C(F)(F)C(F)(F)C(F)(F)C=C | inactive | 
39 | O=C(O)C(F)(F)C(F)(F)C(F)(F)C(F)(F)C(F)(F)C(F)(F)C(F)(F)C(F)(F)C(F)(F)C(F)(F)C(F)(F)C(F)(F)F | inactive | 
